{"source": "PubChem BioAssay (NCATS)", "note": "Results filed as inconclusive are left out. Entries that show only a call come without a potency. Active and inactive are the calls of the source. The call rests on the fitted dose curve; in most records, active means well fitted inhibition curve with a large enough effect; inconclusive means small, poorly fitted or top-dose-only effect; inactive means flat fitted curve, though single readings scatter.", "data": [{"biological_target": "Voltage-gated inwardly rectifying potassium channel KCNH2 (Homo sapiens) (UniProt Q12809)", "sequence (Q12809 whole entry, looked up)": "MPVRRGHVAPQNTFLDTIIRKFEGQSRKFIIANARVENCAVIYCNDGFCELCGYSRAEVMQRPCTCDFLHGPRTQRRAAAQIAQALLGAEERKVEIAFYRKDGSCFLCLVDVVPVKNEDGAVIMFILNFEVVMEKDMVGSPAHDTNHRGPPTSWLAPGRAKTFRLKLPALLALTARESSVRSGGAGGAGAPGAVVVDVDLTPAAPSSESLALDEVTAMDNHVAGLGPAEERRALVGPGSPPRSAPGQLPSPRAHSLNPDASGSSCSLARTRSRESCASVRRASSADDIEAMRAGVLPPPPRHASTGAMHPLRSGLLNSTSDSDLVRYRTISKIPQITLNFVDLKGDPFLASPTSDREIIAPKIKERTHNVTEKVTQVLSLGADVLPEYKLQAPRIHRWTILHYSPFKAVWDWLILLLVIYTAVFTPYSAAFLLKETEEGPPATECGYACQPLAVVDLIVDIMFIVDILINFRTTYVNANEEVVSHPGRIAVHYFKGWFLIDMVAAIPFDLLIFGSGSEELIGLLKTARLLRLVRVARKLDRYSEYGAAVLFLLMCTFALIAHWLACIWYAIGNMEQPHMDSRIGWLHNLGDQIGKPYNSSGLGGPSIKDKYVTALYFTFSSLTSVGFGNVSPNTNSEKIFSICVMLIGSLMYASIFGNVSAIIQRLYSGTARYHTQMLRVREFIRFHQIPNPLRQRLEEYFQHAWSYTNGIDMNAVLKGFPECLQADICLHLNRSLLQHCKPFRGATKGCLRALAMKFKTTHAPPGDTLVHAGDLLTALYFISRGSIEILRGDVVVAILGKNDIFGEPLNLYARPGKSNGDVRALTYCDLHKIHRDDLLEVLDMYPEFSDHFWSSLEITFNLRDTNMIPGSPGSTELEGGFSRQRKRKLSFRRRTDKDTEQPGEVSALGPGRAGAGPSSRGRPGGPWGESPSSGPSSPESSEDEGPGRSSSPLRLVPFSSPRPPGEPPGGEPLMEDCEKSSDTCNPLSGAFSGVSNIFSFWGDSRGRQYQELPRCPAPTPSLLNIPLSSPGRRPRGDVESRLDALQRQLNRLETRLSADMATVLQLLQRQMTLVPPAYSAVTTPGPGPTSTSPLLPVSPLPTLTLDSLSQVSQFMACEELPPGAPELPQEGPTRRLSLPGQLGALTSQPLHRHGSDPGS", "experiment": "qHTS Assay for Small Molecule Inhibitors of the Human hERG Channel Activity (AID 588834);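 further: top concentration of the series differs between compounds; lower thallium flux fluorescence means stronger hERG block; nearly all actives have a fitted effect of over 50% in size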", "settings": "U2OS BacMam hERG, FluxOR thallium flux fluorescence; series mostly up to 46.1 µM", "summary_of_the_method": "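Kinetic FDSS fluorescence; U2OS + hERG BacMam (~100 virus particles/cell); FluxOR Tl+ flux; ~10 min cpd; AC50 (Hill).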", "values": [{"smiles": "C[N+]1(C)[C@@H]2CC(OC(=O)[C@H](CO)c3ccccc3)C[C@H]1[C@H]1O[C@@H]12", "note": "(some centres undefined)", "Potency": "inactive"}, {"smiles": "C[Se]C[C@H](N)C(=O)O", "Potency": "inactive"}, {"smiles": "C[C@H](Cc1ccc2c(c1)OC(C(=O)O)(C(=O)O)O2)NC[C@H](O)c1cccc(Cl)c1", "Potency": "inactive"}, {"smiles": "CC(C)CC(NP(=O)(O)O[C@@H]1O[C@@H](C)[C@H](O)[C@@H](O)[C@H]1O)C(=O)NC(Cc1c[nH]c2ccccc12)C(=O)O", "note": "(some centres undefined)", "Potency": "inactive"}]}]}
